BLM helicase inh – qHTS Assay for Inhibitors of Bloom's syndrome helicase (BLM); RecQ-like DNA helicase BLM (Homo sapiens), P54132; recombinant BLM DNA unwinding, fluorescence dequenching; Potency, µM (top dose mostly 56.1 µM), inactives show at the top dose activity change, negative = inhibition, hits mostly inhibitors; 350,000 compounds, 0.2% hits;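 note: plate controls were vehicle for no effect and no enzyme for full effect; nearly all actives have a fitted effect of over 35% in size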
RECQ1 helicase – qHTS Assay for Inhibitors of RecQ-Like Dna Helicase 1 (RECQ1). ATP-dependent DNA helicase Q1 (Homo sapiens), P46063. RECQ1 DNA unwinding, red fluorescence kinetic read. Potency, µM (titrated, usually from 57.3 µM), inactives show at the top dose activity, negative = inhibition, usual class: inhibitors. 240,000 compounds, 0.54% hits;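 note: plate controls were vehicle for no effect and no enzyme for full effect; nearly all actives have a fitted effect of over 30% in size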
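RECQ1T1 50 nM; forked duplex (20 bp + 30-nt ss tails) 200 nM, ATP 2 mM final; pH 8.0, 2 mM MgCl2, 2.5 ug/ml poly(dI-dC); 15 min compound preincubation; discontinuous kinetic read over 2 h at RT.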
TRb-SRC2 inh – qHTS for Inhibitors of the Interaction of Thyroid Hormone Receptor and Steroid Receptor Coregulator 2; Thyroid hormone receptor beta (Homo sapiens), P10828; 280,000 compounds, 0.065% hits; TRbeta-SRC2 peptide binding, fluorescence polarization; receptor liganded with 1 µM T3; AID 1469, 2008; Potency, µM (doses to about 106 µM), without a hit: top-dose activity change, negative = inhibition, actives largely listed as inhibitors;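 note: plate controls were bound peptide for no effect and peptide without receptor for full effect; nearly all actives have a fitted effect of over 50% in size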
Target sequence (P10828 whole entry, looked up): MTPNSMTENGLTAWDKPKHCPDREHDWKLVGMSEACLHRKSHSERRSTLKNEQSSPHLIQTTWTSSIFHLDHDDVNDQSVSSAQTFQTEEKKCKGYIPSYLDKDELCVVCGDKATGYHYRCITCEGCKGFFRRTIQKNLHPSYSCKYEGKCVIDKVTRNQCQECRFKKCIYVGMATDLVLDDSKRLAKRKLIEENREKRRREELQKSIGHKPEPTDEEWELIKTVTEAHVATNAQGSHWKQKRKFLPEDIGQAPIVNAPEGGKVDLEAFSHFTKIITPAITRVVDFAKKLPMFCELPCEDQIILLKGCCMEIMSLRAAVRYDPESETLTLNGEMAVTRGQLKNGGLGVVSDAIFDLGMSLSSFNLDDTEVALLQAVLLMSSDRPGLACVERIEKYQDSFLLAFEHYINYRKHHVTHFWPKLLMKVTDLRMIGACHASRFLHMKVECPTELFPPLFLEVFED
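Fluorescence polarization of 20 nM Texas Red SRC2 peptide (20-aa NR interaction domain) bound to 0.6 uM human TRb ligand-binding domain, with 1 uM T3, after 5 hr at ambient temperature; inhibition seen as decreased polarization.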
TexasRed fluor – Total Fluorescence Counterscreen for Inhibitors of the Interaction of Thyroid Hormone Receptor and Steroid Receptor Coregulator 2; TRb/SRC2 Texas Red total fluorescence interference; Potency, µM (series often up to 106 µM), inactives show at the top dose fluorescence change, negative = quenching; 280,000 compounds, 0.29% hits; AID 1479, 2009; active = well fitted curve in either direction with a large enough effect; inconclusive = small, poorly fitted or top-dose-only effect
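Human TRβ ligand-binding domain (0.6 uM) and Texas Red SRC2 peptide (20 nM) in Tris buffer with 1 uM T3 and 5% DMSO were incubated with pinned compound for 5 hr at ambient temperature. Total fluorescence was computed as S + 2P (555/632 nm).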
* = called active by the depositor; i = inactive; ? = inconclusive; . = no result shown; ! = not confirmed by another sample; [ ] = remark or other dose. An excerpt weighted towards active compounds, which were near 0.64% of everything screened. Unless noted, calls come from the whole dose curve; as a rule, active = well fitted curve in the direction sought with a large enough effect; inconclusive = small, poorly fitted or top-dose-only effect, or another doubt; inactive = no such curve, though single readings can be large; an effect the other way counts as inactive or inconclusive. Unless noted, % is set by controls: 0 for no effect and ±100 for the full control effect; potency is the fitted concentration of half-maximal effect.

SMILES	BLM helicase inh	RECQ1 helicase	TRb-SRC2 inh	TexasRed fluor
C/C(=N\NC(=O)Nc1cc(F)cc(F)c1)c1ncccc1C(=O)O	.	.	2.2%[201 µM]	-1.6%[201 µM]
[Cd+2].[Cl-].[Cl-]	.	35.5µM*	.	.
C/C(=N\Nc1ccccc1)c1c(O)n(-c2ccccc2)c(=O)[nH]c1=O	-0.7%	-4.4%	-4.8%	-0.7%
CCNc1nc(Cl)nc(NC(C)(C)C)n1	.	.	-3.3%[201 µM]	0.4%[201 µM]
COC(=O)c1ccccc1CS(=O)(=O)NC(=O)Nc1nc(OC)cc(OC)n1	.	.	1.8%[201 µM]	-0.7%[201 µM]
Cc1ccc(N2C(=O)/C(=C/c3ccc(CN(CCC#N)S(C)(=O)=O)o3)C(=O)NC2=S)cc1C	-17.0%	25.1µM*	10.5%	4.8%
CC[C@]1(O)CC(O[C@@H]2CC(N(C)C)C(O)C(C)O2)c2c(cc3c(c2O)C(=O)c2c(O)ccc(O)c2C3=O)C1C(=O)OC (stereo partly specified)	?	i	14.7%	39.8µM*[fluorescent]
Cc1cccc(OCC(=O)N2CCN(Cc3cccnc3)CC2)c1	-5.3%	i	-0.1%	1.9%
CCOP(=O)(OCC)C(NC(=O)c1cccc2ccccc12)C(Cl)(Cl)Cl (stereo unspecified)	6.4%	-12.6%	-17.2%[53 µM]	31.6µM*[quencher]
CCCCC/C=C\C/C=C\C/C=C\C/C=C\CCCC(=O)NCCc1ccc(O)c(O)c1	-23.0%	-1.5%	3.0%	-2.9%
O=P(O)(O)CN(CP(=O)(O)O)CP(=O)(O)O	.	.	-1.4%[201 µM]	-2.2%[201 µM]
Cc1ccc(/C=C2/C(=O)NC(=O)N(Cc3ccc(F)cc3)C2=O)o1	-1.0%	5.7%	4.6%	1.6%
O=C1C(=O)c2cccc3cccc1c23	-10.8%	-6.4%	8.6%	0.5%
C[n+]1c2ccccc2nc2ccc(NCCO)cc21	17.8µM*	.	.	.
CCCCC/C=C\C/C=C\C/C=C\C/C=C\CCCC(=O)Nc1ccc(O)cc1C	-22.7%	-15.9%	-15.6%	3.55µM*![quencher]
CCCCC/C=C\C/C=C\C/C=C\C/C=C\CCCC(=O)NCC(=O)O	-12.2%	3.55µM*!	10.2%	2.1%
CCOc1ccc(-c2nc3cc(NC(=O)COc4cccc(C)c4)ccc3o2)cc1	-9.1%	.	?	14.1µM*[quencher]
COc1ccc(CN2C(=O)NC(=O)/C(=C/c3ccc([N+](=O)[O-])o3)C2=O)cc1	?	10µM*	?	?
Cc1ccc(C=C2C(Cl)=C(Cl)C(Cl)=C2Cl)cc1	-25.4%	10µM*	4.7%	-15.5%
Cc1cnc(C2=NC(C)(C(C)C)C(=O)N2)c(C(=O)O)c1 (stereo unspecified)	.	.	-10.6%[201 µM]	0.2%[201 µM]
Cc1cc(/C=C2\C(=O)NC(=O)N(Cc3ccco3)C2=O)c(C)n1-c1ccc(O)cc1	25.1µM*	23.0%	4.7%[53 µM]	-1.1%[53 µM]
Cc1ccc(N2C(=O)NC(=O)/C(=C\C=C\c3ccco3)C2=O)cc1	-11.1%	?	-5.7%	10.3%
Cc1nn(-c2cc(NS(C)(=O)=O)c(Cl)cc2Cl)c(=O)n1C(F)F	.	.	-4.4%[201 µM]	-1.1%[201 µM]
Cc1nc2c(=O)n(C)c(=O)nc-2n(C)n1	0.794µM*	i	-16.0%	-2.4%
COc1ccc(-c2nc3ccccc3c(=O)n2-c2ccc(OC)cc2)cc1	-5.9%	i	6.5%[53 µM]	-1.3%[53 µM]
SMILES	BLM helicase inh	RECQ1 helicase	TRb-SRC2 inh	TexasRed fluor
CCCN1CCCC2Cc3[nH]ncc3CC21 (stereo unspecified)	4.3%	-0.6%	1.3%	35.5µM*![quencher]
N#CC1=C(N)Oc2n[nH]c(-c3cccs3)c2C1c1ccco1 (stereo unspecified)	-13.2%	31.6µM*	-19.2%	6.0%
CC(=O)Oc1c2c(c(CC=C(C)C)c3c1C(=O)C1=CC4CC5C(C)(C)OC(C/C=C(\C)C(=O)O)(C4=O)[C@]15O3)OC(C)(CCC=C(C)C)C=C2 (stereo partly specified)	22.4µM*	?	-6.8%	1.6%
CNc1ccc2nc3ccccc3[n+](C)c2c1	17.8µM*	.	.	.
CCN(CC)c1ccc(N=Cc2c(O)n(Cc3ccco3)c(=O)[nH]c2=O)cc1	-5.4%	1.0%	-0.5%	-0.8%
Cc1cc(Cl)ccc1O[C@H](C)C(=O)O	.	.	2.3%[201 µM]	-3.6%[201 µM]
O=C(O)COc1ccc(Cl)cc1	.	.	4.2%[201 µM]	-5.0%[201 µM]
CN(C)c1ccc(/C=C/C=C2/C(=O)NC(=O)N(c3ccccc3)C2=O)cc1	1.4%	-4.5%	?	3.16µM*[fluorescent]
CCOP(=O)(OCC)C(NC(=O)c1cccc(C)c1)C(Cl)(Cl)Cl (stereo unspecified)	-1.0%	i	-0.4%	-2.5%
COCCCn1c(N)c(C(=O)OCCOC)c2nc3ccccc3nc21	-1.2%	8.4%	-28.8%	-4.0%
CNC(=O)Oc1cc(C)c(SC)c(C)c1	.	.	3.4%[201 µM]	2.2%[201 µM]
CCCCn1c(O)c(/C=N/N2CCCCC2c2cccnc2)c(=O)[nH]c1=S (stereo unspecified)	-15.5%	-2.7%	-3.6%	-52.7%
COc1cc2c(cc1O)C[C@H]1c3c(cc(OC)c(O)c3-2)CCN1C	-22.6%	25.1µM*	-18.1%	1.0%
COc1cc(N2CCOCC2)ccc1C=C1C(=O)NC(=O)NC1=O	-0.3%	-9.1%	-20.7%[53 µM]	31.6µM*[quencher]
O=C1NC(=S)N(c2ccc(F)cc2)C(=O)/C1=C/c1ccco1	3.16µM*	.	.	.
CCOP(=O)(OCC)C(NC(=O)c1ccccc1C)C(Cl)(Cl)Cl (stereo unspecified)	-7.0%	-0.6%	-0.2%[53 µM]	3.16µM*[quencher]
N#CC(C#N)=Cc1ccc([N+](=O)[O-])c(O)c1	-6.7%	?	-8.1%	-7.9%
Cc1cccc(N2C(=O)NC(=O)/C(=C\C=C\c3ccco3)C2=O)c1	-21.5%	22.4µM*	6.3%	8.6%
CCCCCCCCCCCC#N	.	.	5.4%[201 µM]	1.6%[201 µM]
CCOC(=O)c1c(NS(=O)(=O)c2ccccc2)n(CCCOC)c2nc3ccccc3nc12	5.62µM*	-2.4%	?	2.2%
Cc1cccc2sc3nncn3c12	.	.	1.2%[201 µM]	-3.8%[201 µM]
OCCNc1c2c(nc3ccccc13)CCCC2	6.2%	13.0%	7.1%	0.4%
COc1ccc(OC)c(N2C(=O)/C(=C/c3ccco3)C(=O)NC2=S)c1	1.58µM*	.	.	.
CC1(C)OC(c2ccccc2)=C/C(=C/C=C2C(=O)NC(=O)NC2=O)O1	-15.3%	25.1µM*	18.9%	10.1%
CC1Oc2cc3c(-c4c(O)cc(O)c5c(O)c6c(cc45)OC(C)C(C)C6=O)c(O)cc(O)c3c(O)c2C(=O)C1C (stereo unspecified)	-24.2%	25.1µM*	3.4%	?
[Cl-].[Cl-].[Hg+2]	-7.2%	-9.1%	.	.
COc1ccc(OC)c(N2C(=O)NC(=O)/C(=C/c3ccc([N+](=O)[O-])s3)C2=O)c1	10µM*	26.4%	?	13.9%
Cc1ccc(N2C(=O)NC(=O)/C(=C\c3ccoc3)C2=O)cc1	3.4%	?	6.2%	10.9%
Nc1cccc(Cl)c1Cl	.	.	2.1%[201 µM]	-2.5%[201 µM]

From PubChem BioAssay
